Experimental data reported in PubChem BioAssay (Tox21).
Unmarked numbers belong to inactive results. Inconclusive results are not listed. Where a call stands in place of a potency, no number is given. Activity calls are given as the source filed them. Unless noted, the call rests on the fitted dose curve; in most records, active means well fitted curve in the direction sought with a large enough effect in the repeat runs; inconclusive means weak or mixed curves; inactive means no such curve, though single readings can be large; an effect the other way counts as inactive or inconclusive.

Columns and labels:
[1] = A CellTox Green Cytotoxicity Assay to monitor cytotoxicity in HepG2 cells - 8 hour (AID 1224890); further: nearly all actives have a fitted effect of over 45% in size
How it was run: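 Measurements at 0, 8, 16, 24, 32 and 40 h of treatment captured CellTox Green fluorescence in HepG2 cells that had been co-plated with reagent and preincubated 5 h at 37 C/5% CO2.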

[2] = qHTS assay to identify small molecule antagonists of the estrogen receptor alpha (ER-alpha) signaling pathway using the BG1 cell line in the presence of 0.1 nM 17-beta-estradiol - cell viability counter screen (AID 1259241); further: nearly all actives have a fitted effect of over 40% in size
How it was run: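 Viability in VM7Luc4E2 cells after 22 hr compound exposure under 0.1 nM 17beta-estradiol stimulation, by CellTiter-Fluor.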

[3] = qHTS assay to identify small molecule antagonists of the androgen receptor (AR) signaling pathway using the MDA cell line in the presence of 0.5 nM R1881 - cell viability counter screen (AID 1259242); further: nearly all actives have a fitted effect of over 45% in size
How it was run: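 Concentration-response screen of compounds for toxicity in MDA-kb2 reporter cells: 16 hr at 37C with 0.5 nM R1881, endpoint live-cell protease fluorescence measured in the reporter wells.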

[4] = biological target: Estrogen receptor (Homo sapiens) (UniProt P03372); experiment: qHTS assay to identify small molecule antagonists of the estrogen receptor alpha (ER-alpha) signaling pathway using the BG1 cell line in the presence of 0.1 nM 17-beta-estradiol (AID 1259244); further: nearly all actives have a fitted effect of over 50% in size
How it was run: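 Compounds were tested against 0.1 nM (final) 17beta-estradiol in VM7Luc4E2 cells, which express full-length ER-alpha and an ERE-luciferase reporter; luminescence was recorded following 22 h exposure.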

[5] = qHTS assay to identify small molecule HDAC inhibitors (AID 1259364); further: potency means the concentration at half of the fitted maximal effect;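 further: wild-type HCT-116 cells with endogenous class I/II HDAC activity; nearly all actives have a fitted effect of over 45% in size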
How it was run: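 Screening used wild-type human colon HCT-116 cells incubated overnight, dosed with compounds for 2 hours, and assayed with a homogeneous luminogenic HDAC I/II reagent for 30 minutes at room temperature.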

[6] = qHTS assay to identify small molecule HDAC inhibitors - cell viability counter screen (AID 1259365); further: series mostly up to about 92 µM; nearly all actives have a fitted effect of over 50% in size
How it was run: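 Cytotoxicity was gauged in wild-type HCT-116 cells after a brief 2hr treatment with DMSO-dissolved compounds at 37C and 5% CO2, using CellTiter-Glo luminescence developed for 30min at room temperature.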

[7] = qHTS assay to identify small molecule agonists of the sonic hedgehog signaling (Shh) pathway - cell viability counter screen (AID 1259366); further: nearly all actives have a fitted effect of over 50% in size
How it was run: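 Stable Gli1-Luc NIH/3T3 clone, 2,000 cells/well. Compound exposure 24hr at 37C. Read-out: CellTiter-Fluor fluorescence.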

[8] = qHTS assay to identify small molecule antagonists of the sonic hedgehog signaling (Shh) pathway - cell viability counter screen (AID 1259367); further: nearly all actives have a fitted effect of over 55% in size
How it was run: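 CellTiter-Fluor signal in conditioned medium-stimulated 3T3 Gli1-Luc cells, 23 hr compound exposure, 37C.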

[9] = qHTS assay to identify small molecule agonists of the sonic hedgehog signaling (Shh) pathway (AID 1259368; calls by dose curve;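 further: NIH/3T3-derived 3T3Gli1-Luc cells carrying a stable Gli1-driven firefly luciferase reporter; series mostly up to about 92 µM; nearly all actives have a fitted effect of over 15% in size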)
How it was run: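 Hedgehog pathway agonism scored by increased firefly luciferase luminescence in 3T3Gli1-Luc cells treated 24 hr at 37 C; detection used a 30 min room-temperature reagent incubation.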

[10] = qHTS assay to identify small molecule antagonists of the sonic hedgehog signaling (Shh) pathway (AID 1259369; calls by dose curve; further: nearly all actives have a fitted effect of over 45% in size)
How it was run: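 NIH/3T3 stable Gli1-Luc clone, 2,000 cells/well, 4hr settle; cpd + conditioned medium 24hr; Luc reagent 30min RT; luminescence.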

[11] = biological target: Estrogen receptor beta (Homo sapiens) (UniProt Q92731); experiment: qHTS assay to identify small molecule agonists of the estrogen receptor beta (ER-beta) signaling pathway (AID 1259377; active means well fitted activation curve with a large enough effect in the signal ratio in the repeat runs, not every such curve was filed as active; the % refers to the signal ratio)
How it was run: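 Measured by fluorescence intensity from a B/G FRET beta-lactamase substrate (2 h, room temperature) in ER-beta-UAS-bla HEK293T cells treated with DMSO-dissolved compounds for 16 hr at 37C and 5% CO2.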

[12] = biological target: Estrogen receptor beta (Homo sapiens) (UniProt Q92731); experiment: qHTS assay to identify small molecule antagonists of the estrogen receptor beta (ER-beta) signaling pathway (AID 1259378; active means well fitted inhibition curve with a large enough effect in the signal ratio in the repeat runs, not every such curve was filed as active; the % refers to the signal ratio)
How it was run: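 Antagonist mode: compounds added to beta-lactamase reporter HEK293T ER-beta-UAS cells stimulated with E2 (1nM final), 16 hr at 37C. LiveBLAzer B/G FRET substrate, 2 hours room temperature, fluorescence read-out.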

[13] = qHTS assay to identify small molecule agonists of the androgen receptor (AR) signaling pathway in the presence of an antagonist - cell viability counter screen (AID 1259379);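 further: MDA-kb2 human breast cancer cells carrying an MMTV luciferase reporter; series mostly up to about 92 µM; nearly all actives have a fitted effect of over 25% in size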
How it was run: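 MDA-kb2 viability measured by CellTiter-Fluor fluorescence in the same wells as the luciferase signal; nilutamide 3.0uM final; 15-point compound titration; 16 hr at 37C.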

[14] = qHTS assay to identify small molecule agonists of the estrogen receptor beta (ER-beta) signaling pathway - cell viability counter screen (AID 1259380); further: nearly all actives have a fitted effect of over 30% in size
How it was run: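 Measured: luminescence from CellTiter-Glo after 30 min at room temperature, added to wells already read for the LiveBLAzer FRET reporter (2 hr substrate); ER-beta-UAS-bla HEK293T cells had 16 hr compound treatment at 37C, 5% CO2.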

[15] = qHTS assay to identify small molecule antagonists of the estrogen receptor beta (ER-beta) signaling pathway - cell viability counter screen (AID 1259382);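 further: HEK293T cells carrying ER-beta-UAS-bla reporter stimulated with estradiol; series mostly up to about 92 µM; nearly all actives have a fitted effect of over 55% in size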
How it was run: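 Readout: luminescence, CellTiter-Glo, same wells as bla assay. System: ER-beta-UAS-bla GripTite HEK293T, 2% charcoal-stripped FBS. Exposure: compounds plus 1nM 17-beta-estradiol, 16 hr, 37C.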

[16] = qHTS assay to identify small molecule agonists or antagonists of the thyroid stimulating hormone receptor (TSHR) signaling pathway - wild type cell line counter screen (AID 1259384; calls by dose curve)
How it was run: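 Counter screen in untransfected Hek293: compounds (15-point titration, triplicate) plus phosphodiesterase inhibitor Ro20-1724 added after 18 h plating; 30 min RT. Intracellular cAMP via competitive d2/cryptate immunoassay, 1 h incubation.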

[17] = biological target: Androgen receptor (Homo sapiens) (UniProt P10275); experiment: qHTS assay to identify small molecule antagonists of the androgen receptor (AR) signaling pathway using the MDA cell line in the presence of 0.5 nM R1881 (AID 1259243); further: nearly all actives have a fitted effect of over 50% in size
How it was run: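 With R1881 held at 0.5 nM (final), compound effects on MMTV-luciferase expression in MDA-kb2 cells were scored by luminescence after a 16 hr, 37C incubation.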

[18] = qHTS assay to identify small molecule phospholipidosis (PLD) inducers (AID 1259344; active means well fitted curve in the direction sought with a large enough effect; an effect the other way counts as inactive or inconclusive)
How it was run: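 Accumulated phospholipid, stained red by LipidTOX during 24 h compound treatment of HepG2 cells at 37 C, is quantified from images as pit number and intensity, normalised per cell using Hoechst-stained nuclei.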

[19] = biological target: Androgen receptor (Homo sapiens) (UniProt P10275); experiment: qHTS assay to identify small molecule agonists of the androgen receptor (AR) signaling pathway in the presence of an antagonist (AID 1259381; calls by dose curve; further: nearly all actives have a fitted effect of over 15% in size)
How it was run: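 Luminescent ONE-Glo read, 30min at room temperature, follows 16hr compound exposure (15 concentrations) of MDA-kb2 cells at 37C, 0% CO2, with nilutamide added at 3.0uM final.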

[20] = biological target: Estrogen receptor (Homo sapiens) (UniProt P03372); experiment: qHTS assay to identify small molecule agonists of the estrogen receptor alpha (ER-alpha) signaling pathway in the presence of an antagonist (AID 1259383; calls by dose curve; further: top concentration of the series differs between compounds; nearly all actives have a fitted effect of over 15% in size)
How it was run: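 Quantitative HTS confirmation: compounds titrated at 15 concentrations onto estrogen-deprived VM7Luc4E2 cells carrying a four-ERE luciferase construct, with ICI-182,780 present at 10.0nM final. Signal is luminescence after 22hr exposure.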

Sequence of Estrogen receptor beta (Homo sapiens) (Q92731 whole entry, looked up): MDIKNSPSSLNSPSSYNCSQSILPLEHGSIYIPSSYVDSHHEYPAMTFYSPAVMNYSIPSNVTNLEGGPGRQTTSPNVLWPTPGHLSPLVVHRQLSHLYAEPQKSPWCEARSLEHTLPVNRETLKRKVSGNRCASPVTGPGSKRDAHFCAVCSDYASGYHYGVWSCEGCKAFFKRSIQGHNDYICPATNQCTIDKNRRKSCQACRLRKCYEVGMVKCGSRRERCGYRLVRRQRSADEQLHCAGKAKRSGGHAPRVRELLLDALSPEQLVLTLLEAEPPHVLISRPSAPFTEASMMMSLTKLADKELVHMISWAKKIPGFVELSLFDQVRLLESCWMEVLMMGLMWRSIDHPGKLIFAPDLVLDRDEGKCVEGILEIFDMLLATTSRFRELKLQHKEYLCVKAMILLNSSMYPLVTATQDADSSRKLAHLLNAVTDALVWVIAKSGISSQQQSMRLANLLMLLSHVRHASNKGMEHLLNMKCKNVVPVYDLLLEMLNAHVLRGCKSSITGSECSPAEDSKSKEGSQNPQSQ
Sequence of Androgen receptor (Homo sapiens) (P10275 whole entry, looked up): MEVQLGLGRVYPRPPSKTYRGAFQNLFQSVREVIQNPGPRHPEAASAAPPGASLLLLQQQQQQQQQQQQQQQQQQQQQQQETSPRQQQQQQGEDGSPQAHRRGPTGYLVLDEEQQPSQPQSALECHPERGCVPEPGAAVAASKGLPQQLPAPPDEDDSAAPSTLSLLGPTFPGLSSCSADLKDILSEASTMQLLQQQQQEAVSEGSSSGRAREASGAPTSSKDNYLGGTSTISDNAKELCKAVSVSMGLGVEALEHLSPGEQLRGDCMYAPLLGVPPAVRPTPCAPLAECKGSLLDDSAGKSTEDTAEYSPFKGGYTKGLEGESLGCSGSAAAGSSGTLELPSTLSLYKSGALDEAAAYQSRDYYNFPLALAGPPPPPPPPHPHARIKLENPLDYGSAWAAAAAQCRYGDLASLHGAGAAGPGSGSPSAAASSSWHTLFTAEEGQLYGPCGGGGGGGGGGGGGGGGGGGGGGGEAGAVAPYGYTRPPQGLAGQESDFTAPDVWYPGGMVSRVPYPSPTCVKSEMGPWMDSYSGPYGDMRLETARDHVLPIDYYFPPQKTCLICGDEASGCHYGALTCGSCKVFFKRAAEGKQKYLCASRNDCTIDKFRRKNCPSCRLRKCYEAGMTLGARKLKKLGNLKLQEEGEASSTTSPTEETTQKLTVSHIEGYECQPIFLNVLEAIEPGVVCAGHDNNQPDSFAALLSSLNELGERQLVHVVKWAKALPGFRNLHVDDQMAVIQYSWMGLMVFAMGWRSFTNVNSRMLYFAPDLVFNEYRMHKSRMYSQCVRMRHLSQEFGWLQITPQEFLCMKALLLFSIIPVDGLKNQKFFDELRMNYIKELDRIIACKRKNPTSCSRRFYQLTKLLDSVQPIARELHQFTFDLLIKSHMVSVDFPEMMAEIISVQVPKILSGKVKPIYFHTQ
Sequence of Estrogen receptor (Homo sapiens) (P03372 whole entry, looked up): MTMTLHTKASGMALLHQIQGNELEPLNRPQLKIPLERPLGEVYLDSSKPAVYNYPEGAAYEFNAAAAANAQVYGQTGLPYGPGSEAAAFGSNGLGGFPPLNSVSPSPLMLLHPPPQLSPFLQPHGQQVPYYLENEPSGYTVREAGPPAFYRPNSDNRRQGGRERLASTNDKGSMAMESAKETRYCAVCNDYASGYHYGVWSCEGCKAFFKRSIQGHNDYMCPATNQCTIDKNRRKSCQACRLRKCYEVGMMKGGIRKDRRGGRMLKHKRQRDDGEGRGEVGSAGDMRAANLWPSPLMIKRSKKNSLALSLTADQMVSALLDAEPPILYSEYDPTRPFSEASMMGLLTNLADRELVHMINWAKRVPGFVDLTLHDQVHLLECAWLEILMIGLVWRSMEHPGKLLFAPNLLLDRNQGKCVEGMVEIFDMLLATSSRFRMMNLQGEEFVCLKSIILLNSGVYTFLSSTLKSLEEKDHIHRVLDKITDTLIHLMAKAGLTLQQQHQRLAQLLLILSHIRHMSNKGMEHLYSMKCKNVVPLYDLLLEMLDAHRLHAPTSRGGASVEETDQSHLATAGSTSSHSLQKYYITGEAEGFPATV

CCCCOc1ccc(N)cc1
Potency [1]: inactive | Potency [2]: inactive | Potency [3]: inactive | Potency [4]: inactive | Potency [5]: inactive | outcome [6]: inactive | Potency [7]: inactive | Potency [8]: inactive | Potency [9]: inactive | Potency [10]: inactive | Potency [11]: inactive | Potency [12]: inactive | Potency [13]: inactive | Potency [14]: inactive | Potency [15]: inactive | outcome [16]: inactive

CC[C@H](NC(C)C)[C@H](O)c1ccc(O)c2[nH]c(=O)ccc12
Potency [1]: inactive | Potency [2]: inactive | Potency [3]: inactive | Potency [17]: inactive | Potency [4]: inactive | Potency [18]: inactive | Potency [5]: inactive | outcome [6]: inactive | Potency [7]: inactive | Potency [8]: inactive | Potency [9]: inactive | Potency [10]: inactive | Potency [13]: inactive | Potency [14]: inactive | Potency [19]: inactive | Potency [15]: inactive | Potency [20]: inactive

CC(CC(C#N)(c1ccccc1)C(C)C)N(C)C (centres undefined)
Potency [1]: inactive | Potency [2]: inactive | Potency [3]: inactive | Potency [17]: inactive | Potency [5]: inactive | outcome [6]: inactive | Potency [7]: inactive | Potency [8]: inactive | Potency [9]: inactive | Potency [10]: inactive | Potency [13]: inactive | Potency [14]: inactive | Potency [19]: inactive | Potency [15]: inactive | Potency [20]: inactive | outcome [16]: inactive

CCC(C(=O)O)c1ccc(N2Cc3ccccc3C2=O)cc1 (centres undefined)
Potency [1]: inactive | Potency [2]: inactive | Potency [3]: inactive | Potency [17]: inactive | Potency [4]: inactive | Potency [5]: 2660 nM (active) | outcome [6]: inactive | Potency [7]: inactive | Potency [8]: inactive | Potency [9]: inactive | Potency [10]: inactive | Potency [14]: inactive | Potency [19]: inactive | Potency [15]: inactive

CCCCOC(=O)C(C)Oc1ccc(Oc2ccc(C(F)(F)F)cn2)cc1 (centres undefined)
Potency [1]: inactive | Potency [2]: inactive | Potency [3]: inactive | Potency [4]: inactive | Potency [5]: inactive | outcome [6]: inactive | Potency [7]: inactive | Potency [8]: inactive | Potency [9]: inactive | Potency [10]: inactive | Potency [11]: inactive | Potency [12]: inactive | Potency [13]: inactive | Potency [14]: inactive | Potency [15]: inactive | Potency [20]: inactive | outcome [16]: inactive

Cc1ccc(Cl)c(OCC(O)CNC(C)(C)C)c1 (centres undefined)
Potency [1]: inactive | Potency [2]: inactive | Potency [3]: inactive | Potency [4]: inactive | Potency [5]: inactive | outcome [6]: inactive | Potency [7]: inactive | Potency [8]: inactive | Potency [9]: inactive | Potency [10]: inactive | Potency [11]: inactive | Potency [12]: inactive | Potency [13]: inactive | Potency [15]: inactive

Cc1ccc2c(Cl)cc(Cl)c(O)c2n1
Potency [1]: inactive | Potency [2]: inactive | Potency [3]: inactive | Potency [17]: inactive | Potency [4]: inactive | PLD induction [18]: 0.648% [at 1.53 µM] | Potency [5]: inactive | outcome [6]: inactive | Potency [7]: inactive | Potency [8]: inactive | Potency [9]: inactive | Potency [10]: inactive | Potency [11]: inactive | Potency [12]: inactive | Potency [13]: inactive | Potency [14]: inactive | Potency [19]: inactive | Potency [15]: inactive | Potency [20]: inactive | outcome [16]: inactive

Nc1ccc(C(=O)Oc2ccccc2)c(O)c1
Potency [1]: inactive | Potency [2]: inactive | Potency [3]: inactive | Potency [4]: inactive | Potency [18]: inactive | outcome [6]: inactive | Potency [7]: inactive | Potency [8]: inactive | Potency [9]: inactive | Potency [10]: inactive | Potency [13]: inactive | Potency [14]: inactive | Potency [15]: inactive | Potency [20]: inactive | outcome [16]: inactive
